Source: PubChem BioAssay (NCATS)
Records with an inconclusive call do not appear. Values without a mark were called inactive. Active and inactive are the calls of the source. Calls follow the shape of the dose curve; as a rule, active = well fitted inhibition curve with a large enough effect; inconclusive = small, poorly fitted or top-dose-only effect; inactive = flat fitted curve, though single readings scatter.

test system: AA1029; assay: qHTS profiling for inhibitors of Plasmodium falciparum proliferation (AID 504749);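 also: 0% = DMSO vehicle and full inhibition = artemisinin control; nearly all actives have a fitted effect of over 60% in size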; conditions: P. falciparum in erythrocytes, SYBR Green DNA, 72 h; series mostly up to 28.7 µM; activity, negative = inhibition: at the top concentration
Summary of the method: (§1)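 SYBR Green fluorescence of parasite DNA, read after lysis and overnight dark incubation, measured growth over 72 h in erythrocyte culture at 0.3% parasitemia and 2.5% hematocrit. Data normalised to DMSO and 0.29 uM artemisinin, with plate-drift correction.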

| SMILES | Potency | activity, negative = inhibition |
| --- | --- | --- |
| C[N+]1([O-])[C@@H]2CC(OC(=O)[C@@H](CO)c3ccccc3)C[C@@H]1[C@H]1O[C@H]12 (stereo partly specified) | inactive |  |
| C[C@]12CC[C@H](O)CC1=CCC1C2CC[C@]2(C)C(=O)CC[C@@H]12 (stereo partly specified) |  | -6.02% |
| ClC1=C(Cl)C2(Cl)C3C4CC(C5OC45)C3C1(Cl)C2(Cl)Cl (stereo unspecified) |  | -26% |
| CCNC[C@H](O)c1cccc(O)c1 |  | -1.26% [at 12.8 µM] |

test system: AS120; assay: as above; conditions: P. falciparum in erythrocytes, SYBR Green DNA, 72 h; series mostly up to 28.7 µM; activity, negative = inhibition: at the top concentration
Summary of the method: as §1

| SMILES | Potency | activity, negative = inhibition |
| --- | --- | --- |
| C[N+]1([O-])[C@@H]2CC(OC(=O)[C@@H](CO)c3ccccc3)C[C@@H]1[C@H]1O[C@H]12 (stereo partly specified) | inactive |  |
| C[C@]12CC[C@H](O)CC1=CCC1C2CC[C@]2(C)C(=O)CC[C@@H]12 (stereo partly specified) |  | 7.06% |
| ClC1=C(Cl)C2(Cl)C3C4CC(C5OC45)C3C1(Cl)C2(Cl)Cl (stereo unspecified) |  | -23.9% |
| CCNC[C@H](O)c1cccc(O)c1 |  | 7.64% [at 12.8 µM] |

test system: ATS189; assay: as above; conditions: P. falciparum in erythrocytes, SYBR Green DNA, 72 h; series mostly up to 28.7 µM; activity, negative = inhibition: at the top concentration
Summary of the method: as §1

| SMILES | Potency | activity, negative = inhibition |
| --- | --- | --- |
| C[N+]1([O-])[C@@H]2CC(OC(=O)[C@@H](CO)c3ccccc3)C[C@@H]1[C@H]1O[C@H]12 (stereo partly specified) | inactive |  |
| C[C@]12CC[C@H](O)CC1=CCC1C2CC[C@]2(C)C(=O)CC[C@@H]12 (stereo partly specified) |  | 0.534% |
| ClC1=C(Cl)C2(Cl)C3C4CC(C5OC45)C3C1(Cl)C2(Cl)Cl (stereo unspecified) |  | -22.4% |
| CCNC[C@H](O)c1cccc(O)c1 |  | 5.09% [at 12.8 µM] |

test system: ATS95; assay: as above; conditions: P. falciparum in erythrocytes, SYBR Green DNA, 72 h; series mostly up to 28.7 µM; activity, negative = inhibition: at the top concentration
Summary of the method: as §1

| SMILES | Potency | activity, negative = inhibition |
| --- | --- | --- |
| C[N+]1([O-])[C@@H]2CC(OC(=O)[C@@H](CO)c3ccccc3)C[C@@H]1[C@H]1O[C@H]12 (stereo partly specified) | inactive |  |
| C[C@]12CC[C@H](O)CC1=CCC1C2CC[C@]2(C)C(=O)CC[C@@H]12 (stereo partly specified) |  | 10.8% |
| CCNC[C@H](O)c1cccc(O)c1 |  | 6.14% [at 12.8 µM] |

test system: C2A; assay: as above; conditions: P. falciparum in erythrocytes, SYBR Green DNA, 72 h; series mostly up to 28.7 µM; activity, negative = inhibition: at the top concentration
Summary of the method: as §1

| SMILES | Potency | activity, negative = inhibition |
| --- | --- | --- |
| C[N+]1([O-])[C@@H]2CC(OC(=O)[C@@H](CO)c3ccccc3)C[C@@H]1[C@H]1O[C@H]12 (stereo partly specified) | inactive |  |
| C[C@]12CC[C@H](O)CC1=CCC1C2CC[C@]2(C)C(=O)CC[C@@H]12 (stereo partly specified) |  | -4.64% |
| ClC1=C(Cl)C2(Cl)C3C4CC(C5OC45)C3C1(Cl)C2(Cl)Cl (stereo unspecified) |  | -23.4% |
| CCNC[C@H](O)c1cccc(O)c1 |  | -0.275% [at 12.8 µM] |

test system: CP185; assay: as above; conditions: P. falciparum in erythrocytes, SYBR Green DNA, 72 h; series mostly up to 28.7 µM; activity, negative = inhibition: at the top concentration
Summary of the method: as §1

| SMILES | Potency | activity, negative = inhibition |
| --- | --- | --- |
| C[N+]1([O-])[C@@H]2CC(OC(=O)[C@@H](CO)c3ccccc3)C[C@@H]1[C@H]1O[C@H]12 (stereo partly specified) | inactive |  |
| C[C@]12CC[C@H](O)CC1=CCC1C2CC[C@]2(C)C(=O)CC[C@@H]12 (stereo partly specified) |  | 2.58% |
| ClC1=C(Cl)C2(Cl)C3C4CC(C5OC45)C3C1(Cl)C2(Cl)Cl (stereo unspecified) |  | -28.2% |
| CCNC[C@H](O)c1cccc(O)c1 |  | 4.52% [at 12.8 µM] |

test system: CP191; assay: as above; conditions: P. falciparum in erythrocytes, SYBR Green DNA, 72 h; series mostly up to 28.7 µM; activity, negative = inhibition: at the top concentration
Summary of the method: as §1

| SMILES | Potency | activity, negative = inhibition |
| --- | --- | --- |
| C[N+]1([O-])[C@@H]2CC(OC(=O)[C@@H](CO)c3ccccc3)C[C@@H]1[C@H]1O[C@H]12 (stereo partly specified) | inactive |  |
| C[C@]12CC[C@H](O)CC1=CCC1C2CC[C@]2(C)C(=O)CC[C@@H]12 (stereo partly specified) |  | -1.46% |
| ClC1=C(Cl)C2(Cl)C3C4CC(C5OC45)C3C1(Cl)C2(Cl)Cl (stereo unspecified) |  | -23.2% |
| CCNC[C@H](O)c1cccc(O)c1 |  | -3.21% [at 12.8 µM] |

test system: CP192; assay: as above; conditions: P. falciparum in erythrocytes, SYBR Green DNA, 72 h; series mostly up to 28.7 µM; activity, negative = inhibition: at the top concentration
Summary of the method: as §1

| SMILES | activity, negative = inhibition |
| --- | --- |
| C[N+]1([O-])[C@@H]2CC(OC(=O)[C@@H](CO)c3ccccc3)C[C@@H]1[C@H]1O[C@H]12 (stereo partly specified) | 0.523% |
| ClC1=C(Cl)C2(Cl)C3C4CC(C5OC45)C3C1(Cl)C2(Cl)Cl (stereo unspecified) | -4.92% |
| CCNC[C@H](O)c1cccc(O)c1 | -3.56% [at 12.8 µM] |

test system: CP194; assay: as above; conditions: P. falciparum in erythrocytes, SYBR Green DNA, 72 h; series mostly up to 28.7 µM; activity, negative = inhibition: at the top concentration
Summary of the method: as §1

| SMILES | activity, negative = inhibition |
| --- | --- |
| C[N+]1([O-])[C@@H]2CC(OC(=O)[C@@H](CO)c3ccccc3)C[C@@H]1[C@H]1O[C@H]12 (stereo partly specified) | -11% |
| ClC1=C(Cl)C2(Cl)C3C4CC(C5OC45)C3C1(Cl)C2(Cl)Cl (stereo unspecified) | -9.74% |
| CCNC[C@H](O)c1cccc(O)c1 | 0.711% [at 12.8 µM] |

test system: CP201; assay: as above; conditions: P. falciparum in erythrocytes, SYBR Green DNA, 72 h; series mostly up to 28.7 µM; activity, negative = inhibition: at the top concentration
Summary of the method: as §1

| SMILES | activity, negative = inhibition |
| --- | --- |
| C[N+]1([O-])[C@@H]2CC(OC(=O)[C@@H](CO)c3ccccc3)C[C@@H]1[C@H]1O[C@H]12 (stereo partly specified) | 1.24% |
| ClC1=C(Cl)C2(Cl)C3C4CC(C5OC45)C3C1(Cl)C2(Cl)Cl (stereo unspecified) | -5.51% |
| CCNC[C@H](O)c1cccc(O)c1 | -0.844% [at 12.8 µM] |

test system: CP211; assay: as above; conditions: P. falciparum in erythrocytes, SYBR Green DNA, 72 h; series mostly up to 28.7 µM; activity, negative = inhibition: at the top concentration
Summary of the method: as §1

| SMILES | activity, negative = inhibition |
| --- | --- |
| C[N+]1([O-])[C@@H]2CC(OC(=O)[C@@H](CO)c3ccccc3)C[C@@H]1[C@H]1O[C@H]12 (stereo partly specified) | -0.817% |
| ClC1=C(Cl)C2(Cl)C3C4CC(C5OC45)C3C1(Cl)C2(Cl)Cl (stereo unspecified) | -0.41% |
| CCNC[C@H](O)c1cccc(O)c1 | -0.653% [at 12.8 µM] |

test system: CP217; assay: as above; conditions: P. falciparum in erythrocytes, SYBR Green DNA, 72 h; series mostly up to 28.7 µM; activity, negative = inhibition: at the top concentration
Summary of the method: as §1

| SMILES | Potency | activity, negative = inhibition |
| --- | --- | --- |
| C[N+]1([O-])[C@@H]2CC(OC(=O)[C@@H](CO)c3ccccc3)C[C@@H]1[C@H]1O[C@H]12 (stereo partly specified) | inactive |  |
| C[C@]12CC[C@H](O)CC1=CCC1C2CC[C@]2(C)C(=O)CC[C@@H]12 (stereo partly specified) |  | -3.66% |
| ClC1=C(Cl)C2(Cl)C3C4CC(C5OC45)C3C1(Cl)C2(Cl)Cl (stereo unspecified) |  | -27.8% |
| CCNC[C@H](O)c1cccc(O)c1 |  | 1.53% [at 12.8 µM] |

test system: CP237; assay: as above; conditions: P. falciparum in erythrocytes, SYBR Green DNA, 72 h; series mostly up to 28.7 µM; activity, negative = inhibition: at the top concentration
Summary of the method: as §1

| SMILES | Potency | activity, negative = inhibition |
| --- | --- | --- |
| C[N+]1([O-])[C@@H]2CC(OC(=O)[C@@H](CO)c3ccccc3)C[C@@H]1[C@H]1O[C@H]12 (stereo partly specified) | inactive |  |
| C[C@]12CC[C@H](O)CC1=CCC1C2CC[C@]2(C)C(=O)CC[C@@H]12 (stereo partly specified) |  | -2.1% |
| ClC1=C(Cl)C2(Cl)C3C4CC(C5OC45)C3C1(Cl)C2(Cl)Cl (stereo unspecified) |  | -20.7% |
| CCNC[C@H](O)c1cccc(O)c1 |  | 0.229% [at 12.8 µM] |

test system: CP238; assay: as above; conditions: P. falciparum in erythrocytes, SYBR Green DNA, 72 h; series mostly up to 28.7 µM; activity, negative = inhibition: at the top concentration
Summary of the method: as §1

| SMILES | Potency | activity, negative = inhibition |
| --- | --- | --- |
| C[N+]1([O-])[C@@H]2CC(OC(=O)[C@@H](CO)c3ccccc3)C[C@@H]1[C@H]1O[C@H]12 (stereo partly specified) | inactive |  |
| C[C@]12CC[C@H](O)CC1=CCC1C2CC[C@]2(C)C(=O)CC[C@@H]12 (stereo partly specified) |  | 8.25% |
| ClC1=C(Cl)C2(Cl)C3C4CC(C5OC45)C3C1(Cl)C2(Cl)Cl (stereo unspecified) |  | -16% |
| CCNC[C@H](O)c1cccc(O)c1 |  | -0.182% [at 12.8 µM] |
